# Results filed as inconclusive are left out. Calls of active or inactive are those of the source. The call rests on the fitted dose curve; in most records, active means well fitted cell-killing curve with a large enough effect; inconclusive means small, poorly fitted or top-dose-only effect, or effect the other way; inactive means no such curve, though single readings can be large or run the other way.
# Experiment: Quantitative High-Throughput drug screen in 47 multiple myeloma cell lines against the NCATS MIPE library collection: OCIMY1_PLB cell viability assay (AID 1918979); further: nearly all actives have a fitted effect of over 35% in size
# Conditions: OCI-MY1 myeloma viability, CellTiter-Glo ATP, 48 h; series mostly up to 45.8 µM
# Procedure, shortened: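 500 cells/well per myeloma line exposed to pinned MIPE 4.0 compounds for 48 h at 37 °C, 5% CO2. Viability read as ATP by CellTiter-Glo luminescence, normalised to DMSO-only (100%) and media-only (0%) wells.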
# Potency means the concentration at half of the fitted maximal effect.
row,SMILES,Potency
1,Cc1ccc(NC(=O)C2(c3ccc4c(c3)OC(F)(F)O4)CC2)nc1-c1cccc(C(=O)O)c1,0.187 µM (active)
2,Cc1ccc(-c2ncn(-c3ccc(Nc4nccc(-c5cccc(N6CCOCC6)c5)n4)cc3)n2)cn1,0.662 µM (active)
3,O=c1[nH]nc(Sc2ncc([N+](=O)[O-])s2)n1-c1ccc2c(c1)OCCO2,3.72 µM (active)
4,CN(C)CC=CC(=O)Nc1cc2c(Nc3ccc(F)c(Cl)c3)ncnc2cc1O[C@H]1CCOC1,16.6 µM (active)
5,Cn1c2ccccc2c2c3c(c4c5ccccc5n(CCC#N)c4c21)CNC3=O,14.8 µM (active)
6,CC(NCc1ccc2c(c1)nc(NC(=O)c1ccc(-c3cn[nH]c3)s1)n2CC(C)(C)O)C(C)(C)C (stereo not given),1.05 µM (active)
7,C#Cc1cccc(Nc2ncnc3cc(OC)c(OCCCCCCC(=O)NO)cc23)c1,1.05 µM (active)
8,CC(=O)OCC(=O)[C@@]1(O)[C@H](C)C[C@H]2[C@@H]3C=C(C)C4=Cc5c(cnn5-c5ccccc5)C[C@]4(C)[C@@H]3[C@@H](O)C[C@@]21C,9.35 µM (active)
9,CC(C)(C)c1cnc(CSc2cnc(NC(=O)C3CCNCC3)s2)o1,1.66 µM (active)
10,Cc1ccc(C(=O)Nc2cccc(C(F)(F)F)c2)cc1-c1ccc2nc(NCCN3CCOCC3)ncc2c1,18.7 µM (active)
11,OCCCNc1cc(-c2ccnc(Nc3cccc(Cl)c3)n2)ccn1,0.235 µM (active)
12,CC(C)c1ccccc1Cc1cc(C(=O)Nc2ccc(S(=O)(=O)c3ccccc3C(C)(C)C)cc2)c(O)c(O)c1O,23.5 µM (active)
13,N#CCNC(=O)c1ccc(-c2ccnc(Nc3ccc(N4CCOCC4)cc3)n2)cc1,23.5 µM (active)
14,CN1CC[C@@H](c2c(O)cc(O)c3c(=O)cc(-c4ccccc4Cl)oc23)[C@@H](O)C1,0.187 µM (active)
15,NC(=O)Nc1cc(-c2cccc(F)c2)sc1C(=O)N[C@H]1CCCNC1,4.69 µM (active)
16,CN(C)Cc1c(C(=O)NCCOc2ccc(C(=O)NO)cc2)oc2ccccc12,1.66 µM (active)
17,Cc1[nH]nc2ccc(-c3cncc(OC[C@@H](N)Cc4ccccc4)c3)cc12,6.62 µM (active)
18,COC(=O)[C@]12CCC(C)(C)C[C@@H]1[C@@H]1C(=O)C=C3[C@@]4(C)C=C(C#N)C(=O)C(C)(C)[C@@H]4CC[C@@]3(C)[C@]1(C)CC2,0.743 µM (active)
19,CC(C)C[C@H](NC(=O)CNC(=O)c1cc(Cl)ccc1Cl)B(O)O,0.0662 µM (active)
20,O=C(CCCCCCNC(=O)c1cnc(N(c2ccccc2)c2ccccc2)nc1)NO,13.2 µM (active)
21,CC=C1NC(=O)[C@H]2CSSCCC=C[C@H](CC(=O)N[C@H](C(C)C)C(=O)N2)OC(=O)[C@H](C(C)C)NC1=O,0.118 µM (active)
22,CC1=C(CO)C(=O)O[C@@H]([C@@H](C)[C@H]2CC[C@H]3[C@@H]4C[C@H]5O[C@]56[C@@H](O)C=CC(=O)[C@]6(C)[C@@H]4CC[C@]23C)C1,0.118 µM (active)
23,CC(=O)Nc1nc(C)c(-c2ccc(Cl)c(S(=O)(=O)NCCO)c2)s1,11.8 µM (active)
24,O=C(Nc1cc(C(F)(F)F)cc(C(F)(F)F)c1)c1cc(Cl)ccc1O,3.32 µM (active)
25,O=C(Nc1cn[nH]c1-c1nc2ccc(CN3CCOCC3)cc2[nH]1)NC1CC1,10.5 µM (active)
